Rows were chosen to be rich in hits. Some 19% of all compounds tested hit in one or more screens of this group.
DT40 TDP1 no CPT = qHTS for Inhibitors of human tyrosyl-DNA phosphodiesterase 1 (TDP1): qHTS in cells in absence of CPT. DT40 Tdp1-/- hTDP1 cells, no CPT, ATP luminescence, 48 h. Potency, µM (top dose mostly 46.2 µM), hits mostly inhibitors. 15% of 420,000 active. AID 686978, 2013; further: nearly all actives have a fitted effect of over 55% in size
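Chicken DT40 Tdp1-/- cells stably complemented with human TDP1 were seeded at 400 cells/well with DMSO in place of 20 nM camptothecin. After compound pinning, cells grew at least 48 hr at 37 °C; viability read by CellTiter-Glo luminescence.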
HT1080 IDH1KD tx = toxicity to HT-1080 IDH1 knockdown cells (counter line) | HT-1080 IDH1 knockdown viability, ATP luminescence, 48 h | Potency, µM (doses to about 46.1 µM), hits mostly cytotoxic | 2% of 360,000 active | AID 686971
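Viability of IDH1-knockdown HT-1080 fibrosarcoma cells was assessed by CellTiter-Glo after 48 h at 37 °C with titrated compound; concentration-effect curves were classified by fit quality and response size.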
DT40 TDP1 CPT = DT40-hTDP1 cell growth loss with CPT | chicken DT40 Tdp1-/-;hTDP1 cells + 20 nM CPT, ATP luminescence, 48 h | Potency, µM (top dose mostly 46.2 µM), most hits filed as inhibitors | 12% of 420,000 active | AID 686979; further: nearly all actives have a fitted effect of over 55% in size
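Chicken DT40 Tdp1-/- cells complemented with human TDP1, 400 cells/well, exposed to compounds plus 20 nM camptothecin for at least 48 h at 37 C; viability read as ATP content by CellTiter-Glo luminescence.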
HT1080NT lethal = kills 2HG-producing HT-1080-NT fibrosarcoma cells. HT-1080-NT fibrosarcoma viability, CellTiter-Glo ATP luminescence, 48 h. Potency, µM (series often up to 46.1 µM), actives largely listed as cytotoxic. 1.6% of 360,000 active. AID 686970;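 further: NT is the 2HG producing partner of a matched IDH1 knockdown line; nearly all actives have a fitted effect of over 55% in size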
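Viability of the 2HG-overproducing fibrosarcoma line after 48 hours of compound exposure at 37 degrees C was determined by luminescence with CellTiter-Glo, and concentration-effect curves were then fitted and categorized.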
IL1B secr inh = inhibitors of inflammasome signaling (IL-1 beta secretion). 4.7% of 360,000 active. THP-1 LPS/ATP IL-1B secretion, AlphaLISA, 16 h; hits give low values. activity change, % at 57.5 µM. AID 743279; in the data active means activity change below about -50%; inconclusive means mostly about -30% to -49%
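Secreted IL-1B measured by AlphaLISA bead assay after 16 h compound exposure of THP-1 cells; compounds (final up to 57.5 uM) added 1 h before LPS (250 ng/mL) and ATP (1.25 mM) stimulation; lower signal means less secretion.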
A number is an active result; – = inactive; ? = inconclusive; · = not tested or not shown; [ ] = remark or other dose. Unless noted, the call rests on the fitted dose curve; in most records, active means well fitted curve in the direction sought with a large enough effect; inconclusive means small, poorly fitted or top-dose-only effect, or another doubt; inactive means no such curve, though single readings can be large; an effect the other way counts as inactive or inconclusive.

SMILES	DT40 TDP1 no CPT	HT1080 IDH1KD tx	DT40 TDP1 CPT	HT1080NT lethal	IL1B secr inh
COc1cccc(C(=O)N2CCCC(Nc3ccc(C)c(C)c3)C2)c1 (stereo not given)	–	–	–	–	–
CCCCNc1ncnc2c1cnn2Cc1ccc(Cl)cc1	6.5µM	?	9.2µM	?	–
C=CCc1ccc(OCCCCNC(C)CC)c(OC)c1 (stereo not given)	18µM	–	?	–	–
CN(C)c1ccc(CNC(=O)Cn2ccc3cc(S(=O)(=O)N4CCCCCC4)ccc32)cc1	5.8µM	·	?	·	·
S=C(Nc1cc(Cl)ccc1Oc1ccccc1)N1CCN(c2ccccn2)CC1	?	?	?	–	-79.0
Cc1ccccc1[C@@H]1C(C#N)=C(N)S[C@H]1C(=O)c1ccccc1	?	–	?	–	–
CSCCOC(=O)c1[nH]c2c(c1C)C(=O)CC(c1ccco1)C2 (stereo not given)	0.82µM	2.3µM	0.73µM	?	–
CC(C)Cc1nnc(NC(=O)CCC(=O)N2CCN(c3ccc(Cl)cc3)CC2)s1	–	–	21µM	–	?
CCN(CC(=O)Nc1ccc(NC(C)=O)cc1)C(=O)c1cc(S(=O)(=O)N2CCCCCC2)ccc1OC	–	–	–	–	–
CCOc1ccccc1N=NC1C(=O)N(C(N)=S)N=C1C (stereo not given)	3.7µM	–	16µM	–	–
CN(C)S(=O)(=O)c1cccc(NC(=O)c2ccc(COc3ccccc3)cc2)c1	6.51µM	–	18.4µM	?	-72.5
CCn1c(-c2ccccc2F)nc2cc(NC(C)=O)cc(C(=O)N3CCC[C@H]3C(=O)OC)c21	–	·	–	·	·
OCCCc1nc2ccccc2n1CCCCOc1ccccc1	?	–	?	–	–
COc1cc(/C=C/C(=O)c2ccc(Cl)s2)cc(OC)c1O	29µM	11µM	?	?	-105
CC1(C(=O)Nc2ccc3c(c2)OCCO3)CCC(=O)N1C1CC1 (stereo not given)	–	–	–	?	–
C=CCn1c(N)c(C(=O)Nc2cccc(C)c2)c2nc3ccccc3nc21	–	?	–	–	-61
N#CC(C#N)=Cc1ccc(NC(=O)c2ccc(Br)cc2)cc1	16.4µM	–	20.6µM	–	?
Cc1nnc(NC(=O)c2cc(-c3ccncc3)nc3c(C)cccc23)s1	–	–	–	–	–
CC(C(=O)c1ccccc1)[n+]1cccc(Br)c1 (stereo not given)	?	–	?	–	–
Cc1ccc(S(=O)(=O)NCc2ccccc2)cc1C(=O)N1CCN(S(=O)(=O)c2ccccc2F)CC1	?	–	12µM	–	–
COC(=O)COc1ccc(/C=N/NS(=O)(=O)c2ccccc2)cc1	–	–	–	–	-92
O=C(CNS(=O)(=O)c1ccc(Br)cc1)N1CCN(c2ccc(F)cc2)CC1	18µM	–	?	–	–
Cc1ccc(C)c(NC2=C(Cl)C(=O)OC2OC(=O)c2ccco2)c1 (stereo not given)	23µM	?	23µM	?	-90
CC(C)N(C(=O)Cc1ccccc1[N+](=O)[O-])C(C)C	–	–	–	–	–
COc1ccccc1NS(=O)(=O)NC(=O)c1cn(C)c2ccccc12	–	–	–	–	–
SMILES	DT40 TDP1 no CPT	HT1080 IDH1KD tx	DT40 TDP1 CPT	HT1080NT lethal	IL1B secr inh
CCCN(CCC)C(=O)COc1cc(=O)n(CC)c2ccccc12	?	–	?	–	–
c1ccc(CNc2nc(-c3cccs3)nc3ccccc23)nc1	?	?	?	–	-76.8
Nc1c(C(=O)NC2CCCC2)c2nc3ccccc3nc2n1/N=C/c1cccnc1	18µM	–	16µM	–	–
CCN1C(=O)/C(=C\C=C\c2ccccc2[N+](=O)[O-])SC1=S	11.6µM	–	25.9µM	–	–
CC(=O)Nc1ccc(CNc2nc3cc(-c4ccccc4C)sc3c(=O)n2C)cc1	?	?	?	?	–
O=C(c1cccs1)N1CCN(c2nc3ccc([N+](=O)[O-])cc3s2)CC1	–	–	–	–	–
COC(=O)c1cc(OC)c(OC)cc1NC(=S)NC(=O)c1ccco1	10µM	?	21µM	–	–
C=CCOn1c(=O)c(-c2ccc(Cl)cc2)[n+]([O-])c2ccccc21	–	–	–	–	–
Nn1cc(-c2ccccc2)nc1SCC(=O)N1CCN(S(=O)(=O)c2ccc3ccccc3c2)CC1	?	–	?	–	-50.7
CCOC(=O)c1c(NC(=O)CCCC(=O)O)sc2c1CCC2	–	–	–	–	–
CC(C)Cc1ccc(-c2cc3nc(NCC4CC4)ccn3n2)cc1	?	?	21µM	?	–
CC[C@@H]1CCC[C@@H](O)[C@@H](C)C(=O)O[C@H](C)[C@@H](C)C/C=C(C)/C(OC)=C\C(=O)N(C)C([C@@H](C)CC)C(=O)N(C)[C@@H](C(C)C)C(=O)N(C)[C@@H](COC)C(=O)N2CCC[C@H]2C(=O)N(C)[C@@H](C(C)C)C(=O)N2CCC[C@H]2C(=O)O1 (stereo not given in full)	0.21µM	?	0.15µM	?	–
COc1ccc(-c2cc3nc(C)c(CCC(=O)Nc4cccc(C(F)(F)F)c4)c(C)n3n2)c(OC)c1	–	·	–	·	·
CC(=O)Nc1cc(-c2ccoc2)cn2c(-c3ccccc3)cnc12	0.92µM	–	1.03µM	–	–
O=C(Nc1ccccc1)c1ccc(S(=O)(=O)Nc2cccc(O)c2)cc1	?	–	?	–	–
CC(=O)N1N=C(c2ccco2)CC1c1cccs1 (stereo not given)	–	–	?	–	–
O=C(CSc1cn[nH]n1)Nc1ccccc1F	–	–	–	–	–
COCCN(C(=S)Nc1ccc(OC)c(Cl)c1)C1CCN(C(C)=O)CC1	–	–	–	–	–
Cc1ccccc1NC(=O)CSc1nc(-c2ccco2)nc2cc(=O)[nH]n12	–	·	–	·	·
O=C(CCCn1c(SCc2ccccc2F)nc2ccccc2c1=O)NCC1CCCO1 (stereo not given)	?	–	–	–	–
Cc1ccc(C)c(NC(=O)CC2Oc3ccccc3NC2=O)c1 (stereo not given)	–	–	–	–	–
COc1ccc2c(c1)[C@H]1[C@H](CO2)[C@H](c2ccccc2)[C@]2(C)C(=O)Nc3cc(Cl)ccc3C(=O)N12	?	–	?	–	–
CC(C)Cn1c(=O)c2ccccc2n2c(CCC(=O)NCc3ccccc3Cl)nnc12	–	·	–	·	·
CCN(Cc1ccccc1)S(=O)(=O)c1cc(C(=O)NC(C)C2CC3CCC2C3)ccc1OC (stereo not given)	15µM	–	16µM	–	–
CNCC(=O)NCC(=O)N[C@@H](Cc1ccccc1)C(=O)N[C@@H](CC(C)C)C(=O)O	–[4.12 µM]	·	–[4.12 µM]	·	·
CCOc1ccc(-c2nnc(Nc3ccc(OC)c(C(=O)N4CCCCC4)c3)c3ccccc23)cc1	16.4µM	?	?	?	–
O=C(CN1C(=O)c2ccccc2C1=O)c1ccccc1	–	–	–	–	–
COCc1nnc(NS(=O)(=O)c2c(C)cc(C)cc2C)s1	–	–	–	–	–

Compound activity (PubChem BioAssay)
